We go through 46 sequences from the supplement of paper PMC11417369.

± gives the standard deviation of the averaged measurements. The full ranking holds about 25,000 sequences; the median of “ln(normalized median fluorescence intensity)” is about 7.9, and the highest 2% start at about 11. The full list was thinned out, with the highest values kept by preference.

The subject of the assay is PfAP2-I AP2 domain 3 (GST-tagged). In words: gcPBM binding intensity (ln(normalized median fluorescence intensity)); higher = stronger DNA binding. The procedure, abridged:
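The binding buffer was 1× PBS containing 1% milk, 0.2 mg/ml BSA, 0.5% salmon testes DNA and 0.03% Triton X-100. In it, GST-tagged P. falciparum DNA-binding domains expressed in E. coli were applied for 1 h to an Agilent 4 × 180k array of primer-extended double-stranded 36-bp intergenic genomic probes plus negative controls. Binding intensity, read with Alexa488 anti-GST antibody and a 488 nm scan, is the highest Masliner-normalised natural-log median intensity across replicate spots of either probe orientation.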
For the sequence CATATAATTTTATGGGTGCATTTTTTTGTAAGACCA, the “gcPBM binding intensity (ln)” value came to 10.1 ± 0.58.
For the sequence TTCGCCCTAAATAGAGTGCATTATATATATTAATAT, the “gcPBM binding intensity (ln)” value was 11.4 ± 0.58.
As for ATAATTTCATAATACGTGCACATAATATATAAAAAA, the “gcPBM binding intensity (ln)” value stood at 11.385 ± 0.007.
As to “GTATATATCTAAAAATATATATATATATATATATAT [CACACA_negctrl_site788]”, the “gcPBM binding intensity (ln)” value is 9.37 ± 0.72.
For “ATATTTTATTTTAATACACACAAGTTATATAACCAC [CACACA_site6508]”, the “gcPBM binding intensity (ln)” value worked out at 8.19 ± 0.48.
Next, “TATATTTATAAATGAACACACACGCAATTTGAATCG [CACACA_site3370]”: 7.89 ± 0.49; “GTAATTTTTTTCTATACACACATATCTATAATATAT [CACACA_site7284]”: 8.09 ± 0.6.
To “TGAATCAATTGTTGCTGTACATAAGGTATACAATAA [XGTACX_site5127]” belongs 7.97 ± 0.52; to “GGTGTTTTTCACAGATGTACACAAATAAAAAAGAAA [XGTACX_site4454]”, 8.39 ± 0.47.
Next, “TTAACTTTTTTATATGCACACATAAACAAGGATATA [CACACA_site8932]”: 9.57 ± 0.3; “ACGTACTGCCCTAAAGTGCATATATAATATAAACGA [GTGCAC_site9911]”: 10.1 ± 0.34.
As for “AATATAAACACAAACACACACATATATATATATATA [CACACA_site4307]”, the “gcPBM binding intensity (ln)” value was 9.49 ± 0.45.
In the case of “ATATATATATAGTGCACACTTAAGAATATAAAGAGG [CACACA_site1151]”, the “gcPBM binding intensity (ln)” value was found to be 11.5 ± 0.3.
Consider “ATTTATATGCACCATTGTACGTTTTATAAAGTTTGG [XGTACX_site3755]”, for which the “gcPBM binding intensity (ln)” value is 11.6 ± 0.83.
“AAAATATAATATAATGCACACATAAAACAAAAAAAA [CACACA_site8989]”: the “gcPBM binding intensity (ln)” value was 10.7 ± 0.67.
To “TAAAATATTTCAAAGGTGCAATGATAATTTAAGACG [GTGCAC_site9609]” belongs 10.6 ± 0.54; to “ACTTATTGTGGTTTTGCATGTAGCATTTTTACATAC [TGCATGCA_site247]”, 8.62 ± 0.91.
Take “ACATACATATGTAAATGTACAAAATATCCATAGATT [XGTACX_site2782]”: the “gcPBM binding intensity (ln)” value came out at 7.54 ± 0.77.
As to “AAAAATAAAATATATACATGCATATACATATTATAT [TGCATGCA_site668]”, the “gcPBM binding intensity (ln)” value came to 7.87 ± 0.45.
With “AATTTAAAGTTTTTTTTTTTTTTTTTTTTTTTTTTG [CACACA_negctrl_site1082]”, the “gcPBM binding intensity (ln)” value was 7.39 ± 0.31.
Take “TACATATTTAAATACTGTACTCAAAAGAATTGTGCA [XGTACX_site2250]”: the “gcPBM binding intensity (ln)” value turned out to be 8.11 ± 0.11.
To “TCATAAACATTATGCACACAAAAATAAAAAAAAATA [CACACA_site1115]” belongs 9.8 ± 0.56; to “TTTTTTTTTTTTTTGGTGCACATAGAAATTCTAAAA [GTGCAC_site9809]”, 10.9 ± 0.6; to “TATTTCAAACTGTTCTCACACACGAAATTAGAAATG [CACACA_site611]”, 7.57 ± 0.66.
For “AGGATATATAATTAAGTGCATTAATTCAAAATAAAA [GTGCAC_site9702]”, the “gcPBM binding intensity (ln)” value worked out at 11.5 ± 0.54.
To “ATATATATATATATTTGTACATAATATATATATGCA [XGTACX_site1795]” belongs 9.28 ± 0.48; to “ATATGTATTTATATATGTTTGATTTTTTTTTTTTTT [TGCATGCA_negctrl_site506]”, 7.71 ± 0.26; to “TACTTTTTTTTTTTTTTTTTTTTTTTTTCCCTTTTT [CACACA_negctrl_site761]”, 7.47 ± 0.53.
Next, “TTAAAGCACCCATGCACACACACAAAGGAAAAGAAA [CACACA_site233]”: 11.1 ± 0.93; “CCATGATTATTAGATTGTACATAACATACAAATTGA [XGTACX_site314]”: 7.68 ± 0.45; “GTATTTCTTTAATATACACACACCAAAACAAAAAAA [CACACA_site579]”: 8.13 ± 0.49.
With “GCTTCTTAATATCATACACACATAGATATATTTATA [CACACA_site5676]”, the “gcPBM binding intensity (ln)” value is 8.11 ± 0.58.
To “ATATATTTATAATAGGTGCATATGTTTTATTTTTCC [GTGCAC_site9849]” belongs 10.1 ± 0.5; to “ATTTCCCCAACGTGGGTGCATATATTTATGTGTGAA [GTGCAC_site9439]”, 10.9 ± 0.82.
As for “TAAGTAATAGTTTGTGCACACTCAAGTATATCATAT [CACACA_site4035]”, the “gcPBM binding intensity (ln)” value was 10.8 ± 0.28.
Take “AAAATTGTGCTTTCACGGACACAAGATCGAAATAGA [XGTACX_site4068]”: the “gcPBM binding intensity (ln)” value came to 8.62 ± 0.16.
Next, “CATTATCATGTTTTTTGTACTCATAATAAAAAGCAG [XGTACX_site2056]”: 8.03 ± 0.21; “CATTATTATGATAGTTGTACAATTTTTATAAAAAAT [XGTACX_site4411]”: 7.93 ± 0.35.
On to “ATTATATATATGTGCACACAAAAGATATATATATAT [CACACA_site5205]”, for which the “gcPBM binding intensity (ln)” value amounted to 10.2 ± 0.13.
For the sequence “TTATAATACCTACAAAGTACAAACTTAAATATGAAC [XGTACX_site5684]”, the “gcPBM binding intensity (ln)” value is 7.68 ± 0.39.
With “AAATATATAAAAGTATGTACATATGAAAAATATATA [XGTACX_site6165]”, the “gcPBM binding intensity (ln)” value turned out to be 8 ± 0.52.
Take “ATGTTATTAATAATTGCACACATTTTTTTTTTTTTT [CACACA_site3920]”: the “gcPBM binding intensity (ln)” value was determined as 9.12 ± 0.23.
Next, TTCTATTTTTTAAAAGTGCATATTATAAATATATAT: 9.63 ± 0.11.
Next, TATGAACTTTTGGGGGTGCCTTAAAATGTATATTCT: 11.2 ± 0.53; “TATTTTTATTTATAACGTACGAAAAATGTATATAAT [XGTACX_site703]”: 7.96 ± 0.35; “AAATTTATGTGTGCCTGTACATATCAAAGATTTAAG [XGTACX_site8547]”: 7.93 ± 0.34.
